ELG1 genotoxic: genotoxicity induction in ELG1-luciferase HEK293T cells | HEK293T ELG1-luciferase reporter, luminescence, 16 h | Potency, µM (titrated, usually from 46 µM), for inactives: at the top dose activity change, positive = activation, usual class: activators | 330,000 compounds, 1.3% hits; note: % of control where 0% means no effect; nearly all actives have a fitted effect of over 60% in size
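Luminescence read-out: rising ELG1-luciferase signal, reflecting elevated ELG1 protein under genetic stress, flags genotoxic compounds. Cells were treated for 16 hr at 37 °C before ONE-Glo detection.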
Rab9 promoter act: Rab9 promoter activation. Huh7 Rab9 promoter-luciferase reporter, luminescence, 24 h. Potency, µM (titrated, usually from 9.22 µM), for the others: top-dose activation, negative = inhibition, hits mostly activators. 320,000 compounds, 2.8% hits; note: % of control where 0% means no effect; nearly all actives have a fitted effect of over 60% in size
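Cells were plated at 1500 per well in reduced-serum medium with 10% FBS and left 2 h. Compound in DMSO was then added for 24 h at 37 °C. Reporter signal was read by luminescence after 10 min with luciferase detection reagent.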
NPC1 promoter act: activates the NPC1 promoter; Huh7 NPC1 promoter luciferase reporter, 24 h; Potency, µM (doses to about 9.22 µM), without a hit: at the top dose activation, hits mostly activators; AID 485313; 320,000 compounds, 2.4% hits; note: % of control where 0% means no effect; nearly all actives have a fitted effect of over 60% in size
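Stable NPC1-promoter luciferase Huh7 line; cpd (DMSO) 24 h, 37 °C, 5% CO2; Amplite luciferase reagent 10 min RT; luminescence readout. qHTS format.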
ELG1 repair inh: ELG1-dependent DNA repair inhibition. HEK293T ELG1-luciferase reporter, luminescence, 16 h; DNA damage induced by 5-fluorouridine. Potency, µM (highest dose often 46.1 µM), without a hit: top-dose activity change, negative = inhibition, hits mostly inhibitors. 330,000 compounds, 2.3% hits. AID 504467; note: % is set by controls: 0 for no effect and ±100 for the full control effect; nearly all actives have a fitted effect of over 55% in size
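DMSO vehicle served as the neutral condition. Each well held 2,000 cells given 5-fluorouridine plus compound; after 16 hr at 37 °C/5% CO2, ONE-Glo was added and luciferase measured 30 min later.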
SMN2 splice up: increases expression of the SMN2 splice variant | HEK293 SMN2-luciferase splicing reporter, luminescence, 30-36 h | Potency, µM (highest dose often 46.1 µM), for the others: at the top dose activity change, positive = activation, hits mostly activators | 210,000 compounds, 2.8% hits | AID 1458; note: % of control where 0% means no effect; nearly all actives have a fitted effect of over 55% in size
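qHTS luciferase splicing reporter: luminescence rises when SMN2 exon 7 is included in transfected HEK293 cells. Compound exposure lasted 30-36 h at 37C, with 4.5 mM final sodium butyrate as control, followed by a ONE-Glo read.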
FLuc counter: firefly luciferase modulation, counter-screen for miR-21 project; P08659; purified FLuc, Km substrates, luminescence inhibition; Potency, µM (highest dose often 57.5 µM), for the others: top-dose activity change, negative = inhibition, actives largely listed as inhibitors; 360,000 compounds, 6.9% hits; AID 588342;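 note: plate controls were vehicle for no effect and reference inhibitor for full effect; nearly all actives have a fitted effect of over 55% in size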
Target sequence (P08659 whole entry, looked up): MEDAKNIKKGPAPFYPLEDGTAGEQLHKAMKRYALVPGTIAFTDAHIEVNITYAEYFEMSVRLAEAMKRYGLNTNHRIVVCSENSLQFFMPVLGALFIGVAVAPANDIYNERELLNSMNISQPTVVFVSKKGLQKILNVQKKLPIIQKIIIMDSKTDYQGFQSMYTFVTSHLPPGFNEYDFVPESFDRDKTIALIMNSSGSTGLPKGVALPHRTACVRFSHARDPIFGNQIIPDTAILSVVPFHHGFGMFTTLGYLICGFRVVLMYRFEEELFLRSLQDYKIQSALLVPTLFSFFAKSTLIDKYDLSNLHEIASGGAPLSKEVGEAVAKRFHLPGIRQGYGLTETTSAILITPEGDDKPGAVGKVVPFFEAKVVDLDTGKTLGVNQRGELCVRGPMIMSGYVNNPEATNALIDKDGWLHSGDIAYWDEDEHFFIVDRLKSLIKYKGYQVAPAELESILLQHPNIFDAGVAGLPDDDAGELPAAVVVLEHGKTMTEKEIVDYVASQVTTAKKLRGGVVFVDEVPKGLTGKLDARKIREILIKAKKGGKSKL
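Purified P. pyralis luciferase, 10 nM final, with Km-level 10 uM D-luciferin and 10 uM ATP in 50 mM Tris acetate pH 7.5, 10 mM Mg acetate, 0.01% Tween-20, 0.05% BSA; 6-point qHTS titration about 60 µM downward; luminescence read.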
The depositor's hits bear a star; [ ] = remark or other dose. Only some compounds are listed: those with a hit (about 9.4% of all), similar ones and a draw of the others. Calls come from the whole dose curve; as a rule, active = well fitted curve in the direction sought with a large enough effect; inconclusive = small, poorly fitted or top-dose-only effect, or another doubt; inactive = no such curve, though single readings can be large; an effect the other way counts as inactive or inconclusive. Potency is the fitted concentration of half-maximal effect.

`COc1ccc2c(/C=N/Nc3ccc(C(=O)O)cc3)c[nH]c2c1` gave ELG1 genotoxic inconclusive, Rab9 promoter act 1.4µM*, NPC1 promoter act 0.79µM*, ELG1 repair inh inconclusive and FLuc counter 1.3µM*.
Cn1c(CNC2CCCCC2)nc2ccccc21 was read as ELG1 genotoxic -1%, Rab9 promoter act -2%, NPC1 promoter act 1%, ELG1 repair inh 6%, SMN2 splice up 0% and FLuc counter 4%.
For CCc1ccc(C(=O)COC(=O)CNC(=O)Cc2ccccc2)cc1 the results were ELG1 genotoxic 3%, Rab9 promoter act 1%, NPC1 promoter act 3%, ELG1 repair inh 11% and FLuc counter 17µM*.
For COc1ccc(CCNC(=O)C2CC(c3cccc([N+](=O)[O-])c3)=NO2)cc1 (stereo not drawn) the results were ELG1 genotoxic 18%, Rab9 promoter act inconclusive, NPC1 promoter act inconclusive, ELG1 repair inh inconclusive, SMN2 splice up inconclusive and FLuc counter 15µM*.
For CCSc1cc(C)nc2c(-c3ccccc3)cnn12 the results were ELG1 genotoxic 9.2µM*, Rab9 promoter act -4%, NPC1 promoter act -6%, ELG1 repair inh inconclusive and FLuc counter 3µM*.
COc1ccccc1-n1c(C)cc(/C=C2/C(=N)N3C(=NC2=O)SN=C3S(C)(=O)=O)c1C was read as ELG1 genotoxic inconclusive, Rab9 promoter act inconclusive, NPC1 promoter act inconclusive, ELG1 repair inh inconclusive, SMN2 splice up -14% and FLuc counter 0.67µM*.
For C/C(=N\NC(=O)c1ccc(Br)cc1)c1cccc(NC(=O)c2cccnc2)c1 the results were ELG1 genotoxic 0%, Rab9 promoter act 21%, NPC1 promoter act 15%, ELG1 repair inh -4%, SMN2 splice up inconclusive and FLuc counter 12µM*.
`Cc1nc2ccccn2c1C(=O)Nc1ccc2c(c1)OCCO2` gave ELG1 genotoxic inconclusive, Rab9 promoter act inconclusive, NPC1 promoter act inconclusive, ELG1 repair inh inconclusive, SMN2 splice up 7.1µM* and FLuc counter 12µM*.
Screening COc1ccc(N(C(=O)/C=C\C(=O)Nc2ccc(C)cc2)C(C(=O)NCc2ccco2)c2ccc(C)cc2)cc1 (stereo not drawn) returned FLuc counter -4%.
For CC(/C=N/N1CCN(c2ccccc2)CC1)=C\c1ccccc1 the results were ELG1 genotoxic 2%, Rab9 promoter act 27%, NPC1 promoter act inconclusive, ELG1 repair inh inconclusive, SMN2 splice up 14% and FLuc counter -1%.
`Cc1ccc(NC(=O)n2ccc(-c3ccc(-n4ccnc4)cc3)n2)cc1` gave ELG1 genotoxic 19%, Rab9 promoter act 4µM*, NPC1 promoter act inconclusive, ELG1 repair inh inconclusive, SMN2 splice up 13µM* and FLuc counter inconclusive.
COc1ccc(-c2cc3c(=O)n(CC(=O)N4CCCCC4)ncn3n2)cc1 was read as ELG1 genotoxic 12%, Rab9 promoter act 18%, NPC1 promoter act 30%, ELG1 repair inh inconclusive and FLuc counter inconclusive.
`CCOc1ccc(-c2nnc(-c3ccc(OC)cc3)o2)cc1` gave ELG1 genotoxic 2%, Rab9 promoter act 19%, NPC1 promoter act 10%, ELG1 repair inh inconclusive, SMN2 splice up -6% and FLuc counter inconclusive.
Screening CCOc1ccc(NC(=O)C2CCCN(c3nnc(-n4c(C)ccc4C)s3)C2)cc1 (stereo not drawn) returned SMN2 splice up -11% and FLuc counter 0%.
`CCOC(=O)c1c(C)[nH]c(C(=O)COC(=O)CSC)c1C` gave ELG1 genotoxic 3%, Rab9 promoter act -6%, NPC1 promoter act -3%, ELG1 repair inh 17%, SMN2 splice up 8% and FLuc counter 11µM*.
Screening CC(C)CCOCc1nc2sc3c(c2c(=O)[nH]1)CCC(C)C3 (stereo not drawn) returned ELG1 genotoxic inconclusive, Rab9 promoter act 20%, NPC1 promoter act 20%, ELG1 repair inh inconclusive, SMN2 splice up -34% and FLuc counter -13%.
Screening COc1ccc(NC(=S)N2CCCC(c3nc4ccc(C)cc4[nH]3)C2)cc1 (stereo not drawn) returned ELG1 genotoxic -2%, Rab9 promoter act -6%, NPC1 promoter act -1%, ELG1 repair inh -10% and FLuc counter 13µM*.
Screening CCOC(=O)c1sc2ccccc2c1S(=O)(=O)N1CCN(c2cc(C)ccc2C)CC1 returned FLuc counter -2%.
Screening O=C(O)C(=O)/C(=C\c1ccccc1)c1ccc2ccccc2n1 returned ELG1 genotoxic 9.2µM*, Rab9 promoter act 2%, NPC1 promoter act 3%, ELG1 repair inh inconclusive and FLuc counter -19%.
COCc1cc(C)nc2sc(C(=O)Nc3ccccc3F)c(N)c12 was read as ELG1 genotoxic 15%, Rab9 promoter act 26%, NPC1 promoter act 23%, ELG1 repair inh -4% and FLuc counter 19µM*.
O=C(O)CNC(=O)[C@H]1NC(C(F)(F)F)(C(F)(F)F)OC1(C(F)(F)F)C(F)(F)F was read as SMN2 splice up 8%[9.22 µM].
For O=C(CN1C(=O)CCC1=O)Nc1nc(-c2ccc3ccccc3c2)cs1 the results were ELG1 genotoxic 14%, Rab9 promoter act inconclusive, NPC1 promoter act 26%, ELG1 repair inh inconclusive, SMN2 splice up 27% and FLuc counter 17µM*.
`Cc1ccc(C)c(NC(=O)CCc2ccc(C)o2)c1` gave ELG1 genotoxic -1%, Rab9 promoter act -7%, NPC1 promoter act -4%, ELG1 repair inh 12% and FLuc counter 2%.
`COC(=O)[C@H](Cc1ccccc1)NC(=O)c1cc(COc2c(F)cccc2F)on1` gave ELG1 genotoxic inconclusive, Rab9 promoter act inconclusive, NPC1 promoter act inconclusive, ELG1 repair inh inconclusive and FLuc counter 19µM*.
`Nn1c(SCc2ccc([N+](=O)[O-])cc2)nc2ccccc2c1=O` gave ELG1 genotoxic -1%, Rab9 promoter act 1%[1.84 µM], NPC1 promoter act 6%, ELG1 repair inh 22% and FLuc counter 0%.
For NC(=O)c1ccsc1NC(=O)C1CCCCC1 the results were ELG1 genotoxic 15%, Rab9 promoter act -7%, NPC1 promoter act 7%, ELG1 repair inh inconclusive, SMN2 splice up -16% and FLuc counter -21%.
`Cn1c(SCC(=O)N2CCN(c3ccccc3)CC2)nnc1-c1ccncc1` gave ELG1 genotoxic -4%, Rab9 promoter act -4%, NPC1 promoter act 0%, ELG1 repair inh -2%, SMN2 splice up -26% and FLuc counter 2%.
For Cc1ccc(C(=O)c2sc3nc4c(cc3c2N)CCC4)cc1 the results were ELG1 genotoxic inconclusive, Rab9 promoter act 2.2µM*, NPC1 promoter act 1.8µM*, ELG1 repair inh inconclusive, SMN2 splice up 7.9µM* and FLuc counter inconclusive.
`COc1ccc(C)cc1NC(=O)c1cccc(C(=O)Nc2cc(C)ccc2OC)n1` gave ELG1 genotoxic 0%, Rab9 promoter act 1%, NPC1 promoter act -5%, ELG1 repair inh 12% and FLuc counter 0%.

Bioassay records as filed in PubChem.
